From the supplement of paper PMC8728848
About 410 targets per protein were measured; listed, in parts, are those with the strongest signals and a random draw of the rest.

Key:
Assay in all cases: glycan array binding signal (z-score within array); higher = stronger binding
Conditions in all cases: glycan notation: IUPAC condensed, linker removed
[1] = molecular target: Fuc(a1-2)Gal
Procedure, shortened: (§1)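 The binding signal is a Z-score computed within each array and averaged over linkers. Arrays of the same protein sequence at different concentrations or buffers were also averaged together. Data originate from 3228 arrays in the Consortium for Functional Glycomics database, kept only where the protein sequence was available.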

[2] = molecular target: Fuc(a1-2)Gal(b1-3)GalNAc
Procedure, shortened: as §1

[3] = molecular target: Fuc(a1-2)Gal(b1-3)GalNAc(b1-3)Gal(a1-4)Gal(b1-4)Glc
Procedure, shortened: as §1

[4] = molecular target: Fuc(a1-2)Gal(b1-3)GlcNAc
Procedure, shortened: as §1

[5] = molecular target: Fuc(a1-2)Gal(b1-3)GlcNAc(b1-3)GalNAc
Procedure, shortened: as §1

[6] = molecular target: Fuc(a1-2)Gal(b1-3)GlcNAc(b1-3)[Neu5Ac(a2-6)Gal(b1-4)GlcNAc(b1-6)]Gal(b1-4)Glc
Procedure, shortened: as §1

[7] = molecular target: Fuc(a1-2)[Gal(a1-3)]Gal(b1-4)[Fuc(a1-3)]GlcNAc(b1-3)GalNAc
Procedure, shortened: as §1

[8] = molecular target: Fuc(a1-2)[GalNAc(a1-3)]Gal(b1-3)GlcNAc(b1-2)Man(a1-3)[Fuc(a1-2)[GalNAc(a1-3)]Gal(b1-3)GlcNAc(b1-2)Man(a1-6)]Man(b1-4)GlcNAc(b1-4)[Fuc(a1-6)]GlcNAc
Procedure, shortened: as §1

[9] = molecular target: Fuc(a1-2)[GalNAc(a1-3)]Gal(b1-4)GlcNAc(b1-3)Gal(b1-4)GlcNAc
Procedure, shortened: as §1

[10] = molecular target: Fuc(a1-3)[Gal(b1-4)]GlcNAc(b1-2)Man(a1-3)[Fuc(a1-3)[Gal(b1-4)]GlcNAc(b1-2)Man(a1-6)]Man(b1-4)GlcNAc(b1-4)[Fuc(a1-6)]GlcNAc
Procedure, shortened: as §1

[11] = molecular target: Gal(a1-3)GalNAc
Procedure, shortened: as §1

[12] = molecular target: Gal(b1-3)GalNAc(a1-3)[Fuc(a1-2)]Gal(b1-4)Glc
Procedure, shortened: as §1

[13] = molecular target: Gal(b1-3)GlcNAc(b1-6)Gal(b1-4)GlcNAc
Procedure, shortened: as §1

[14] = molecular target: Gal(b1-3)[Fuc(a1-4)]GlcNAc(b1-3)Gal(b1-4)GlcNAc
Procedure, shortened: as §1

[15] = molecular target: Gal(b1-3)[Neu5Ac(b2-6)]GalNAc
Procedure, shortened: as §1

[16] = molecular target: Gal(b1-4)GlcNAc(b1-3)Gal(b1-4)Glc
Procedure, shortened: as §1

[17] = molecular target: Gal6S(b1-3)GlcNAc6S
Procedure, shortened: as §1

[18] = molecular target: Gal6S(b1-4)Glc
Procedure, shortened: as §1

[19] = molecular target: GalNAc(b1-3)Gal
Procedure, shortened: as §1

[20] = molecular target: GalNAc(b1-3)Gal(a1-6)Gal(b1-4)Glc
Procedure, shortened: as §1

[21] = molecular target: GalNAc(b1-3)GalNAc
Procedure, shortened: as §1

[22] = molecular target: GalNAc(b1-4)GlcNAc(b1-2)Man(a1-3)[GalNAc(b1-4)GlcNAc(b1-2)Man(a1-6)]Man(b1-4)GlcNAc(b1-4)GlcNAc
Procedure, shortened: as §1

[23] = molecular target: Glc(a1-6)Glc(a1-6)Glc
Procedure, shortened: as §1

[24] = molecular target: GlcNAc(a1-4)Gal(b1-4)GlcNAc(b1-3)Gal(b1-4)GlcNAc
Procedure, shortened: as §1

[25] = molecular target: GlcNAc(a1-4)Gal(b1-4)GlcNAc(b1-3)Gal(b1-4)[Fuc(a1-3)]GlcNAc(b1-3)Gal(b1-4)[Fuc(a1-3)]GlcNAc
Procedure, shortened: as §1

[26] = molecular target: GlcNAc(b1-2)Man(a1-3)[GlcNAc(b1-2)Man(a1-6)]Man(b1-4)GlcNAc(b1-4)GlcNAc
Procedure, shortened: as §1

[27] = molecular target: GlcNAc(b1-2)[GlcNAc(b1-6)]Man(a1-6)[GlcNAc(b1-2)Man(a1-3)][GlcNAc(b1-4)]Man(b1-4)GlcNAc(b1-4)GlcNAc
Procedure, shortened: as §1

[28] = molecular target: Man(a1-2)Man(a1-2)Man(a1-3)Man
Procedure, shortened: as §1

[29] = molecular target: Man(a1-2)Man(a1-3)[Man(a1-2)Man(a1-6)]Man(a1-6)[Man(a1-2)Man(a1-2)Man(a1-3)]Man
Procedure, shortened: as §1

[30] = molecular target: Man(a1-3)[Man(a1-6)]Man(a1-6)[Man(a1-3)]Man(b1-4)GlcNAc(b1-4)GlcNAc
Procedure, shortened: as §1

[31] = molecular target: Neu5Ac(a2-3)Gal(b1-3)GlcNAc(b1-3)Gal(b1-4)GlcNAc
Procedure, shortened: as §1

[32] = molecular target: Neu5Ac(a2-3)Gal(b1-3)[Neu5Ac(a2-3)Gal(b1-4)]GlcNAc
Procedure, shortened: as §1

[33] = molecular target: Neu5Ac(a2-3)Gal(b1-3)[Neu5Ac(a2-6)]GalNAc
Procedure, shortened: as §1

[34] = molecular target: Neu5Ac(a2-3)Gal(b1-4)[Fuc(a1-3)]GlcNAc(b1-3)Gal
Procedure, shortened: as §1

[35] = molecular target: Neu5Ac(a2-8)Neu5Ac(a2-3)Gal(b1-4)Glc
Procedure, shortened: as §1

[36] = molecular target: Neu5Ac(a2-8)Neu5Ac(a2-3)[Gal(b1-3)GalNAc(b1-4)]Gal(b1-4)Glc
Procedure, shortened: as §1

[37] = molecular target: Neu5Gc(a2-6)GalNAc
Procedure, shortened: as §1

B1: Intelectin 1 (Homo sapiens), Q8WWA0 (protein)
chain: MNQLSFLLFLIATTRGWSTDEANTYFKEWTCSSSPSLPRSCKEIKDECPSAFDGLYFLRTENGVIYQTFCDMTSGGGGWTLVASVHENDMRGKCTVGDRWSSQQGSKAVYPEGDGNWANYNTFGSAEAATSDDYKNPGYYDIQAKDLGIWHVPNKSPMQHWRNSSLLRYRTDTGFLQTLGHNLFGIYQKYPVKYGEGKCWTDNGPVIPVVYDFGDAQKTASYYSPYGQREFTAGFVQFRVFNNERAANALCAGMRVTGCNTEHHCIGGGGYFPEASPQQCGDFSGFDWSGYGTHVGYSSSREITEAAVLLFYR
- glycan array binding signal (z-score) [1]: 2.53
- glycan array binding signal (z-score) [2]: -0.327
- glycan array binding signal (z-score) [3]: 0.742
- glycan array binding signal (z-score) [4]: 0.069
- glycan array binding signal (z-score) [5]: 0.22
- glycan array binding signal (z-score) [6]: 4.21
- glycan array binding signal (z-score) [7]: -0.244
- glycan array binding signal (z-score) [8]: 1.21
- glycan array binding signal (z-score) [9]: -0.387
- glycan array binding signal (z-score) [10]: 0.394
- glycan array binding signal (z-score) [11]: -0.41
- glycan array binding signal (z-score) [12]: 0.06
- glycan array binding signal (z-score) [13]: 0.042
- glycan array binding signal (z-score) [14]: 1.33
- glycan array binding signal (z-score) [15]: 2.22
- glycan array binding signal (z-score) [16]: 0.614
- glycan array binding signal (z-score) [17]: 1.05
- glycan array binding signal (z-score) [18]: -0.449
- glycan array binding signal (z-score) [19]: 2.09
- glycan array binding signal (z-score) [20]: -0.442
- glycan array binding signal (z-score) [21]: -0.802
- glycan array binding signal (z-score) [22]: 0.358
- glycan array binding signal (z-score) [23]: 0.027
- glycan array binding signal (z-score) [24]: 3.85
- glycan array binding signal (z-score) [25]: 3.27
- glycan array binding signal (z-score) [26]: -0.457
- glycan array binding signal (z-score) [27]: 0.148
- glycan array binding signal (z-score) [28]: 1.53
- glycan array binding signal (z-score) [29]: -0.313
- glycan array binding signal (z-score) [30]: -0.432
- glycan array binding signal (z-score) [31]: 0.545
- glycan array binding signal (z-score) [32]: -0.157
- glycan array binding signal (z-score) [33]: -0.094
- glycan array binding signal (z-score) [34]: -0.21
- glycan array binding signal (z-score) [35]: 0.12
- glycan array binding signal (z-score) [36]: 0.572
- glycan array binding signal (z-score) [37]: 0.523
